Compounds with a hit are over-represented: about 1.3% of the library has one in this group of screens.
cardiac RTF act: cardiac RTF calcium sensitivity activators, primary screen, biochemical, IANBD-TnC fluorescence, EC20 calcium; Troponin I, cardiac muscle (Homo sapiens) + Troponin T, cardiac muscle (Homo sapiens) + …; IANBD-labeled TnC RTF fluorescence at EC20 calcium; 0% EC20 calcium, 100% full calcium; activation, % at 7.2 µM; actives 0.24% (n = 340,000); AID 493008, 2010;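 active means activation above the mean over all tested compounds plus 3 SD, cut at about 30% in these data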;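 further: rise in fluorescence read as greater calcium sensitivity of cardiac thin filaments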
CRFBP-R2 agonist: agonists of CRF-BP/CRF-R2 complex, primary screen, cell-based, HEK293, calcium dye fluorescence, uHTS; CRF-binding protein / CRF receptor 2 complex (human); calcium dye fluorescence (FLIPR); percent of saturating CRF peptide response; activation, % at 13.2 µM; actives 0.46% (n = 350,000); AID 588473, 2011;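 active means activation of at least 50%, plus an integration ratio under a set limit after plate pattern correction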;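 further: plate controls were neutral control wells without compound for no effect and CRF at EC100 for full effect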
Keap1-Nrf2 PPI: Keap1-Nrf2 protein-protein interaction inhibitors, primary screen, biochemical, fluorescence polarization, single point; Kelch-like ECH-associated protein 1 (Homo sapiens), Q14145; Keap1 Kelch-Nrf2 peptide fluorescence polarization, 1536-well; inhibition, % at 9.4 µM; actives 0.15% (n = 340,000); in the data active means inhibition above about 12%;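 further: human Keap1 Kelch domain with fluorescein labeled Nrf2 9mer peptide probe; 0% = neutral control wells and 100% = peptide positive control; higher means more block of Keap1 binding to Nrf2 peptide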
Target sequence (Q14145 whole entry, looked up, the tested form may be a part): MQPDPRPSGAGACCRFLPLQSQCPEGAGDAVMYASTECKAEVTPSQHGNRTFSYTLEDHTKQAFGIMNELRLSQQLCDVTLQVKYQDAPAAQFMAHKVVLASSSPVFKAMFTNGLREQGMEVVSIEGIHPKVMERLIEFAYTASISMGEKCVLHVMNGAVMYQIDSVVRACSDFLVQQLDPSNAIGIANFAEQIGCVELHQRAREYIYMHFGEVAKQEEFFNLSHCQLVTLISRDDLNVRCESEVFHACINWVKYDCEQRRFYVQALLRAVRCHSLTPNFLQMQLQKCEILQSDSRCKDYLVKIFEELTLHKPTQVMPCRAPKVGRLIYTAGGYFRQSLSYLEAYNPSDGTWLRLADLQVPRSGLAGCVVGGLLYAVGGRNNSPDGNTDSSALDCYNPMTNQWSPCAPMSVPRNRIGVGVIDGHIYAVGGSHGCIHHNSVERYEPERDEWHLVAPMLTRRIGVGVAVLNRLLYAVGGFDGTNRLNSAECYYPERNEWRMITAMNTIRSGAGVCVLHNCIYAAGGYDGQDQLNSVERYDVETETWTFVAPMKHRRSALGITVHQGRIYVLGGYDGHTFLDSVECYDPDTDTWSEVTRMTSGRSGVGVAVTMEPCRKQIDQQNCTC
CRFR2-BP antag: antagonists of CRF-BP/CRF-R2 complex, primary screen, cell-based, HEK293, calcium dye fluorescence, uHTS; CRF-induced calcium fluorescence; inhibition, % at 11.8 µM; actives 0.59% (n = 350,000); AID 588475, 2011;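 active means inhibition of the ligand-induced calcium signal above about 50% at the single tested concentration, limit read from the data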
Cardiac RTF inh: cardiac RTF calcium sensitivity inhibitors, primary screen, biochemical, IANBD-TnC fluorescence, EC70 calcium. actives 0.12% (n = 340,000). AID 493244, 2011. Troponin I, cardiac muscle (Homo sapiens) + Troponin T, cardiac muscle (Homo sapiens) + …. inhibition, % at 7.15 µM. IANBD-labeled cardiac RTF, Ca2+ fluorescence;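 active means inhibition above the mean inhibition of all tested compounds plus 3 SD, cut at about 17% in these data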;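 further: assay run at fixed EC70 calcium of 1.6 mM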
LANA DNA inh: inhibitors of KSHV C-LANA binding to DNA, primary screen, biochemical, fluorescence polarization, FAM-LBS DNA, MBP-C-LANA, single point | inhibition, % at 9 µM | actives 0.078% (n = 340,000) | Kaposi's sarcoma herpesvirus LANA C-terminal domain (residues 932-1162) DNA binding | AID 504423, 2011;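 active means highest replicate inhibition at or above 60% at 9 µM, even if other replicates fall short; inactive means all replicates below 60% inhibition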;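 further: 0% = neutral control wells and 100% = 4 µM acridine orange control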
Numbers without * were called inactive; i = inactive; . = not tested or not shown.

SMILES	cardiac RTF act	CRFBP-R2 agonist	Keap1-Nrf2 PPI	CRFR2-BP antag	Cardiac RTF inh	LANA DNA inh
CN1CCN(CCCN2c3ccccc3Sc3ccc(Cl)cc32)CC1	-1.8	i	3.4	i	1.7	-1.8
C[C@]12CCC(O)CC1CCC1C2CC[C@]2(C)C(c3cc(C(F)(F)F)n[nH]3)CCC12 (some centres undefined)	-6.3	54.2*	-2.1	-93.2	0.0	0.3
COc1cccc(N=Nc2c(N)[nH]n3c(=O)cc(-c4ccccc4)nc23)c1	-4.3	-0.7	1.0	20.8	-3.4	-0.9
CC(OC(=O)c1c2c(nc3ccccc13)/C(=C\c1ccc3c(c1)OCO3)CCC2)C(=O)Nc1ccc(S(N)(=O)=O)cc1 (centres undefined)	114.9*	314.4*	-3.2	-302.3	i	9.5
O=C(O)c1cccc(-c2ccc(/C=N/Nc3ccc([N+](=O)[O-])cc3)o2)c1	16.1	165.8*	-27.2	-139.8	-43.0	-16.4
O=C(NCc1cccs1)c1ccc(CS(=O)Cc2cccc(Cl)c2)o1 (centres undefined)	1.5	-1.1	-0.3	57.5*	-7.6	0.4
CC1=C(C#N)C(=O)NC1(C)O (centres undefined)	.	-1.5	.	11.8	.	.
O=C(CCc1ccccc1)NNC(=S)NCCc1ccccc1	-0.6	1.5	-3.7	-25.4	4.8	-0.2
N#C/C(=C\c1ccc([N+](=O)[O-])o1)c1nc2ccccc2[nH]1	.	66.5*	.	-80.9	.	.
O=C(NCc1ccccc1)c1ccc(Cl)cc1	.	-1.5	.	85.8*	.	.
CCC(C)[C@H](NC(=O)N1CCCC1)C(=O)OC (some centres undefined)	-0.9	-2.4	-1.4	-7.5	-11.8	-0.2
O=S(=O)(Nc1nc2ccccc2s1)c1cc(F)ccc1F	-8.2	-1.1	-0.2	23.6	1.2	-1.1
COc1ccccc1N1CCN(C(c2ccccc2Cl)c2nnnn2C(C)(C)C)CC1 (centres undefined)	-1.5	1.0	-1.4	5.2	-3.8	0.8
Cn1cc(/C=C(\NC(=O)c2ccccc2)C(=O)N2CCOCC2)c2ccccc21	-2.5	1.5	-3.8	-16.0	7.6	-1.4
COc1ccc(N(CC(=O)NCCSc2ccccn2)S(=O)(=O)c2ccc(C)cc2)cc1OC	-3.3	-0.8	-0.2	55.2*	1.6	-0.6
COc1cc2cc(C(c3nnnn3C3CCCC3)N3CCc4ccccc43)c(=O)[nH]c2cc1OC (centres undefined)	0.2	22.4	-6.5	-41.0	-7.4	-1.4
CC(=O)Nc1ccccc1OCC(=O)c1cc(C)n(Cc2cccs2)c1C	14.0	160.7*	-1.0	-89.2	-6.7	-0.1
Oc1[nH]c2ccccc2c1N=Nc1ccccc1Cl	64.8*	123.6*	1.4	-96.5	-89.3	-2.9
Cc1ccc(NS(=O)(=O)c2ccc(C(=O)N3CC(C)CC(C)C3)cc2)cc1 (centres undefined)	-7.7	117.2*	-5.4	-50.5	-16.1	-0.1
CC(C(=O)NCCN1CCOCC1)(c1ccccc1)c1ccccc1	-1.8	2.9	-6.7	81.1*	-10.2	-1.4
COc1ccc(NC(=S)N(Cc2ccc(N(C)C)cc2)Cc2ccco2)cc1	0.6	-1.6	-2.8	32.4	-4.1	-0.3
Cc1ccc(-n2c(O)c(/C=C3/C(c4ccccc4)=Nc4ccccc43)c(=O)[nH]c2=O)cc1	-0.3	21.2	-0.9	-123.6	9.5	0.9
CCCc1ccc(C(=O)NC(=O)c2ccccc2O)cc1	7.2	50.7*	-7.5	26.7	-5.7	1.1
Cc1cc[n+](-c2[nH]c(=O)sc2/C=N/N=C(\[O-])c2ccccc2)cc1	.	1.1	0.0	13.4	.	3.1
O=[N+]([O-])c1ccccc1C=NNC(=S)NN=Cc1ccccc1[N+](=O)[O-]	-1.4	-2.2	-3.2	56.9*	4.6	1.1
SMILES	cardiac RTF act	CRFBP-R2 agonist	Keap1-Nrf2 PPI	CRFR2-BP antag	Cardiac RTF inh	LANA DNA inh
O/C(=C\c1nc2ccccc2nc1/C=C(\O)c1ccccc1)c1ccccc1	-4.4	0.1	1.7	83.6*	-9.7	0.5
CCCCn1c(N)c(N(Cc2ccccc2OC)C(=O)c2c(CC)noc2C)c(=O)[nH]c1=O	-4.7	0.3	0.4	78.3*	-2.8	-1.8
COC1=CC2(O)CCCC2=CC1=O (centres undefined)	18.3	0.2	-1.6	-7.9	-12.2	1.6
COc1ccccc1NS(=O)(=O)c1cc(NC(=O)c2sccc2C)ccc1N1CCOCC1	-6.1	0.4	-0.5	11.4	15.9	0.4
CCN1CCN(C(=O)CN(c2ccc(F)c(Cl)c2)S(C)(=O)=O)CC1	12.1	-4.2	-3.9	1.1	3.9	-2.4
COc1ccc2nc(SCC(=O)NC3CCCc4ccccc43)[nH]c2c1 (centres undefined)	8.9	-0.7	2.4	-1.8	-7.2	0.0
CCOC(=O)c1cc(C(C)C)sc1NC(=O)COC(=O)CCS(=O)(=O)c1ccccc1	0.5	2.5	-2.1	1.5	-4.0	-3.1
COc1cccc(CNC(=O)C(C)n2nc(C)n3c(cc4occc43)c2=O)c1 (centres undefined)	-4.4	0.0	-0.3	1.4	-0.2	-0.4
Cc1ccccc1-n1c(O)c(/C=C/C=Nc2ccccc2)c(=O)[nH]c1=O	123.5*	81.4*	-214.2	-85.7	-135.1	-56.0
Cc1cc(C)c2c(c1)c(C)cc1nnc(SCC(=O)c3cccs3)n12	-1.1	7.3	4.4	-13.9	-9.0	0.9
COc1ccccc1N1CCN(C(=O)/C=C/c2cccs2)CC1	2.3	-0.8	-3.9	79.6*	-7.6	-0.6
C=CCNC(=S)NCCO	2.2	-2.3	-1.5	12.0	-16.8	-2.2
Cc1nn(C)c(Cl)c1NC(=O)OCc1ccc(Cl)cc1Cl	-11.1	-0.4	-6.1	51.8*	-6.5	1.6
Cc1c(C(=O)O)sc2nc(-c3cccs3)cc(C(F)(F)F)c12	-6.0	-1.6	0.6	4.9	-13.1	-0.8
CCOCCn1c(SCC(=O)OCc2ccccc2)nc2c1c(=O)[nH]c(=O)n2C	2.4	55.7*	-4.6	-43.7	-7.5	-1.2

Assay outcomes from PubChem.
